# Paper PMC11062922 (Nature Chemical Biology, 2023)
# Like-named read-outs stand apart in the source and are kept apart here.
# Assays:
# Parameters in all cases: species or system human, MV4-11 + K-562 + COLO205 + SK-N-BE2 + OVCAR-8
# CSNK1D = conditions: read-out: apparent Kd, n = 1
# MAPK10 = conditions: read-out: apparent Kd, compound concentrations: 100 nM and 1000 nM (sheet 'Samples'), n = 1
# MAPK9 = conditions: read-out: apparent Kd, compound concentrations: 100 nM and 1000 nM (sheet 'Samples'), n = 1
# PRKACA = conditions: read-out: apparent Kd, n = 1
# PRKACB = conditions: read-out: apparent Kd, n = 1
# AURKA = conditions: read-out: apparent Kd, n = 1
# BCR = conditions: read-out: apparent Kd, n = 1
# CAMKK2 = conditions: read-out: apparent Kd, n = 1
# CHEK1 = conditions: read-out: apparent Kd, n = 1
# EPHA4 = conditions: read-out: apparent Kd, n = 1
# EPHA5 = conditions: read-out: apparent Kd, n = 1
# EPHB2 = conditions: read-out: apparent Kd, n = 1
# EPHB4 = conditions: read-out: apparent Kd, n = 1
# MARK3 = conditions: read-out: apparent Kd, n = 1
# PRKAG2 = conditions: read-out: apparent Kd, n = 1
# TNK1 = conditions: read-out: apparent Kd, n = 1
# TNK2 = conditions: read-out: apparent Kd, n = 1
# CDK16 = conditions: read-out: apparent Kd; compound concentrations: 100 nM and 1000 nM (sheet 'Samples'), CATDS: 6.29330119004379E-3; n = 1
# STK16 = conditions: read-out: apparent Kd; compound concentrations: 100 nM and 1000 nM (sheet 'Samples'), CATDS: 6.09253969178725E-3; n = 1
# STK4 = conditions: read-out: apparent Kd; compound concentrations: 100 nM and 1000 nM (sheet 'Samples'), CATDS: 6.7227641521754398E-3; n = 1
# [1] = compound concentrations:100 nM and 1000 nM (sheet 'Samples')
structure (smiles),measurement,setting,value
COc1cccc2c(-c3ccncc3)c(-c3ccc(F)cc3)nn12 [GW468513X],potency estimated from few doses,"CSNK1D; compound concentrations: 100 nM and 1000 nM (sheet 'Samples'), CATDS: 0.14597424406190301",52 nM
same,potency estimated from few doses,MAPK10; CATDS: 5.7634861461912698E-2,346 nM
same,potency estimated from few doses,MAPK9; CATDS: 6.8874136988771595E-2,218 nM
CCn1c(-c2nonc2N)nc2c(C#CC(C)(C)O)nc(OC[C@@H](N)c3ccccc3)cc21 [GSK938890A],potency estimated from few doses,"PRKACA; compound concentrations: 100 nM and 1000 nM (sheet 'Samples'), CATDS: 0.21319960399835",22.6 nM
same,potency estimated from few doses,"PRKACB; compound concentrations: 100 nM and 1000 nM (sheet 'Samples'), CATDS: 0.177486762785802",30.8 nM
O=C1NC(=O)C(N2CCc3ccccc32)=C1c1ccccc1Cl [SB-373598],potency estimated from few doses,AURKA; [1],295 nM
same,potency estimated from few doses,BCR; [1],243 nM
same,potency estimated from few doses,CAMKK2; [1],588 nM
same,potency estimated from few doses,CHEK1; [1],999 nM
same,potency estimated from few doses,EPHA4; [1],387 nM
same,potency estimated from few doses,EPHA5; [1],276 nM
same,potency estimated from few doses,EPHB2; [1],110 nM
same,potency estimated from few doses,EPHB4; [1],129 nM
same,potency estimated from few doses,MARK3; [1],1280 nM
same,potency estimated from few doses,PRKACB; [1],1480 nM
same,potency estimated from few doses,PRKAG2; [1],1390 nM
same,potency estimated from few doses,TNK1; [1],31.3 nM
same,potency estimated from few doses,TNK2; [1],108 nM
Fc1ccc(-c2c(-c3ccncc3)[nH]c3cccnc23)cc1 [RO1153853-000],potency estimated from few doses,"CSNK1D; compound concentrations: 100 nM and 1000 nM (sheet 'Samples'), CATDS: 0.18196610661617901",99.4 nM
same,potency estimated from few doses,MAPK9; CATDS: 7.2614011783570201E-2,541 nM
CN1C[C@@H]2Cn3c(c(C4=C(c5cn(C)c6ccccc56)C(=O)NC4=O)c4ccccc43)C[C@H]2C1.Cl [RO0320234-001],potency estimated from few doses,AURKA; [1],368 nM
same,potency estimated from few doses,BCR; [1],57.1 nM
same,potency estimated from few doses,CAMKK2; [1],1430 nM
same,potency estimated from few doses,CHEK1; [1],1280 nM
same,potency estimated from few doses,EPHA4; [1],321 nM
same,potency estimated from few doses,EPHA5; [1],207 nM
same,potency estimated from few doses,EPHB2; [1],52.9 nM
same,potency estimated from few doses,EPHB4; [1],15.9 nM
same,potency estimated from few doses,TNK1; [1],9.27 nM
same,potency estimated from few doses,TNK2; [1],84.4 nM
Cl.Cl.NCC(C(=O)Nc1cc(Br)c(-c2ccnc3[nH]ccc23)s1)c1ccccc1.NCC(C(=O)Nc1cc(Br)c(-c2ccnc3[nH]ccc23)s1)c1ccccc1 (stereo not drawn) [GSK1269851A],potency estimated from few doses,AURKA; [1],768 nM
same,potency estimated from few doses,BCR; [1],90.4 nM
same,potency estimated from few doses,CAMKK2; [1],1310 nM
same,potency estimated from few doses,CHEK1; [1],1700 nM
same,potency estimated from few doses,EPHA4; [1],510 nM
same,potency estimated from few doses,EPHA5; [1],74.9 nM
same,potency estimated from few doses,EPHB2; [1],94.9 nM
same,potency estimated from few doses,EPHB4; [1],54.6 nM
same,potency estimated from few doses,PRKACB; [1],1920 nM
same,potency estimated from few doses,PRKAG2; [1],111 nM
same,potency estimated from few doses,TNK1; [1],62.7 nM
same,potency estimated from few doses,TNK2; [1],46.6 nM
Clc1cc(Cl)cc(Nc2ccnc(Nc3cc(Cl)cc(Cl)c3)n2)c1 [GSK175726A],potency estimated from few doses,"AURKA; compound concentrations: 100 nM and 1000 nM (sheet 'Samples'), CATDS: 1.16998692507499E-2",470 nM
same,potency estimated from few doses,"BCR; compound concentrations: 100 nM and 1000 nM (sheet 'Samples'), CATDS: 1.5030836072921499E-2",242 nM
same,potency estimated from few doses,"CAMKK2; compound concentrations: 100 nM and 1000 nM (sheet 'Samples'), CATDS: 8.7749844490250094E-3",1420 nM
same,potency estimated from few doses,"CHEK1; compound concentrations: 100 nM and 1000 nM (sheet 'Samples'), CATDS: 9.2936135533363204E-3",1080 nM
same,potency estimated from few doses,"EPHA4; compound concentrations: 100 nM and 1000 nM (sheet 'Samples'), CATDS: 2.4571343446097599E-2",91.5 nM
same,potency estimated from few doses,"EPHA5; compound concentrations: 100 nM and 1000 nM (sheet 'Samples'), CATDS: 1.7966956970046102E-2",164 nM
same,potency estimated from few doses,"EPHB2; compound concentrations: 100 nM and 1000 nM (sheet 'Samples'), CATDS: 1.9895433949459099E-2",134 nM
same,potency estimated from few doses,"EPHB4; compound concentrations: 100 nM and 1000 nM (sheet 'Samples'), CATDS: 2.29851767560591E-2",103 nM
same,potency estimated from few doses,"PRKAG2; compound concentrations: 100 nM and 1000 nM (sheet 'Samples'), CATDS: 2.5465407694982199E-2",86.1 nM
same,potency estimated from few doses,"TNK1; compound concentrations: 100 nM and 1000 nM (sheet 'Samples'), CATDS: 5.9656473094293803E-2",24.9 nM
same,potency estimated from few doses,"TNK2; compound concentrations: 100 nM and 1000 nM (sheet 'Samples'), CATDS: 2.7223225317324601E-2",77.1 nM
CCn1c(-c2nonc2N)nc2c(C#CC(C)(C)O)nc(OCCN)cc21.CCn1c(-c2nonc2N)nc2c(C#CC(C)(C)O)nc(OCCN)cc21.Cl.Cl [GSK902056A],potency estimated from few doses,PRKACA; [1],1200 nM
same,potency estimated from few doses,PRKACB; [1],1000 nM
Cl.ON=C1CCc2cc(-c3nc(C4CCNCC4)[nH]c3-c3ccncc3)ccc21 [SB-614067-R],potency estimated from few doses,CSNK1D; [1],436 nM
CCn1c(-c2nonc2N)nc2c(-c3ccccc3)ncc(OCCCN)c21.CCn1c(-c2nonc2N)nc2c(-c3ccccc3)ncc(OCCCN)c21.O=C(O)C(F)(F)F.O=C(O)C(F)(F)F [GSK260205A],potency estimated from few doses,"CSNK1D; compound concentrations: 100 nM and 1000 nM (sheet 'Samples'), CATDS: 4.20751700104477E-2",469 nM
same,potency estimated from few doses,"PRKACA; compound concentrations: 100 nM and 1000 nM (sheet 'Samples'), CATDS: 2.90938755589953E-2",1480 nM
same,potency estimated from few doses,"PRKACB; compound concentrations: 100 nM and 1000 nM (sheet 'Samples'), CATDS: 3.9372517693277299E-2",557 nM
CCOC(=O)N1CCC(n2cnc(-c3ccc(F)cc3)c2-c2ccnc(N)n2)CC1 [SB-219952],potency estimated from few doses,"AURKA; compound concentrations: 100 nM and 1000 nM (sheet 'Samples'), CATDS: 9.8512895449749706E-3",901 nM
same,potency estimated from few doses,"CAMKK2; compound concentrations: 100 nM and 1000 nM (sheet 'Samples'), CATDS: 1.08972773288713E-2",701 nM
same,potency estimated from few doses,"CHEK1; compound concentrations: 100 nM and 1000 nM (sheet 'Samples'), CATDS: 8.4863258398705493E-3",1390 nM
same,potency estimated from few doses,"CSNK1D; compound concentrations: 100 nM and 1000 nM (sheet 'Samples'), CATDS: 0.19590664085395099",9.15 nM
same,potency estimated from few doses,"EPHA4; compound concentrations: 100 nM and 1000 nM (sheet 'Samples'), CATDS: 1.2785015902171799E-2",493 nM
same,potency estimated from few doses,"EPHA5; compound concentrations: 100 nM and 1000 nM (sheet 'Samples'), CATDS: 1.42398980321412E-2",397 nM
same,potency estimated from few doses,"EPHB2; compound concentrations: 100 nM and 1000 nM (sheet 'Samples'), CATDS: 1.57002336523176E-2",329 nM
same,potency estimated from few doses,"EPHB4; compound concentrations: 100 nM and 1000 nM (sheet 'Samples'), CATDS: 1.53468623139909E-2",344 nM
same,potency estimated from few doses,MAPK10; CATDS: 4.1731696442012502E-2,69 nM
same,potency estimated from few doses,MAPK9; CATDS: 3.1045225372311899E-2,107 nM
same,potency estimated from few doses,"MARK3; compound concentrations: 100 nM and 1000 nM (sheet 'Samples'), CATDS: 8.6555083221940901E-3",1300 nM
same,potency estimated from few doses,"PRKACA; compound concentrations: 100 nM and 1000 nM (sheet 'Samples'), CATDS: 8.0141425433071494E-3",1690 nM
same,potency estimated from few doses,"PRKACB; compound concentrations: 100 nM and 1000 nM (sheet 'Samples'), CATDS: 7.9637145567790901E-3",1730 nM
same,potency estimated from few doses,"PRKAG2; compound concentrations: 100 nM and 1000 nM (sheet 'Samples'), CATDS: 9.8371603155967009E-3",905 nM
same,potency estimated from few doses,"TNK1; compound concentrations: 100 nM and 1000 nM (sheet 'Samples'), CATDS: 1.30567209660681E-2",472 nM
same,potency estimated from few doses,"TNK2; compound concentrations: 100 nM and 1000 nM (sheet 'Samples'), CATDS: 1.6319458510121398E-2",307 nM
COc1ccc(Nc2ncc(C#N)c(Nc3ccccc3C(N)=O)n2)cc1N1CCN(C)CC1.Cl [GSK1558669A],potency estimated from few doses,"AURKA; compound concentrations: 100 nM and 1000 nM (sheet 'Samples'), CATDS: 3.9666626948294099E-2",12 nM
same,potency estimated from few doses,"BCR; compound concentrations: 100 nM and 1000 nM (sheet 'Samples'), CATDS: 1.27803345453226E-2",96.9 nM
same,potency estimated from few doses,"CAMKK2; compound concentrations: 100 nM and 1000 nM (sheet 'Samples'), CATDS: 6.1789819356504504E-3",1430 nM
same,potency estimated from few doses,CDK16,1270 nM
same,potency estimated from few doses,"CHEK1; compound concentrations: 100 nM and 1000 nM (sheet 'Samples'), CATDS: 1.1194862883684801E-2",137 nM
same,potency estimated from few doses,MAPK10; CATDS: 6.8664179629566802E-3,783 nM
same,potency estimated from few doses,MAPK9; CATDS: 7.8754696697006001E-3,427 nM
same,potency estimated from few doses,"MARK3; compound concentrations: 100 nM and 1000 nM (sheet 'Samples'), CATDS: 1.02819135302623E-2",174 nM
same,potency estimated from few doses,"PRKAG2; compound concentrations: 100 nM and 1000 nM (sheet 'Samples'), CATDS: 1.3647831185805001E-2",82.8 nM
same,potency estimated from few doses,STK16,1570 nM
same,potency estimated from few doses,STK4,872 nM
same,potency estimated from few doses,"TNK1; compound concentrations: 100 nM and 1000 nM (sheet 'Samples'), CATDS: 3.9834731570335402E-2",11.9 nM
